Test results from PubChem BioAssay AID1159580 (chemical genetic matrix, 2015).
“And” between values parts separate entries of the source, which are not always exact repeats. Identical values can stand only once. The whole screen tested about 5,500 compounds, of which about 2,000 (36%) were called active. Roughly 18% stayed inconclusive and do not appear here. Cut-off read from the data, not from the text of the source: active = normalized growth mostly below about 0.91 (no sharp cut-off); inconclusive = no clear call, values can overlap the other calls; inactive = mostly above about 0.92. The list shows a part of the results.

Assay: chemical genetic growth profiling, strain panel (AID 1159580);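 note: tested at 20 µM; growth read once vehicle control cultures reached saturation at 30 °C; 1 = growth at the plate median or of vehicle wells; lower values mean less growth of the strain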
Details: S. cerevisiae deletion strains, growth OD

Measured: normalized growth

CC(=O)O[C@@H]1CC2C(C)(C)C(=O)CC[C@]2(C)C2CC[C@@]3(C)[C@H](c4ccoc4)OC(=O)C4OC43[C@@]21C (some centres not stated)
inactive: locus YAL013W, strain DEP1, active compounds read low 1.01 | locus YAL021C, strain ccr4, active compounds read low 1.01 | locus YAL026C, strain drs2, active compounds read low 0.982 | locus YAL030W, strain snc1, active compounds read low 0.987 | locus YBL061C, strain skt5, active compounds read low 0.98 | locus YBR009C, strain hhf1, active compounds read low 0.985 | locus YBR021W, strain FUR4, active compounds read low 0.953 | locus YBR023C, strain chs3, active compounds read low 0.992 | locus YBR171W, strain sec66, active compounds read low 0.952 | locus YBR229C, strain ROT2, active compounds read low 1 | locus YBR231C, strain swc5, active compounds read low 1.01 | locus YBR279W, strain paf1, active compounds read low 0.991 | locus YCL011C, strain gbp2, active compounds read low 0.977 | locus YCL016C, strain dcc1, active compounds read low 1.03 | locus YCL029C, strain bik1, active compounds read low 1.02 | locus YCL069W, strain vba3, active compounds read low 0.96 | locus YCR088W, strain abp1, active compounds read low 0.973 | locus YDL005C, strain med2, active compounds read low 0.968 | locus YDL035C, strain GPR1, active compounds read low 0.985 | locus YDL040C, strain nat1, active compounds read low 0.976 | locus YDL074C, strain BRE1, active compounds read low 0.985 | locus YDL101C, strain DUN1, active compounds read low 1.01 | locus YDL134C, strain PPH21, active compounds read low 0.992 | locus YDL185W, strain tfp1, active compounds read low 1.01 | locus YDL192W, strain arf1, active compounds read low 1.01 | locus YDR001C, strain nth1, active compounds read low 0.981 | locus YDR069C, strain doa4, active compounds read low 0.943 | locus YDR101C, strain arx1, active compounds read low 0.994 | locus YDR137W, strain rgp1, active compounds read low 0.968 | locus YDR159W, strain sac3, active compounds read low 0.917 | locus YDR162C, strain NBP2, active compounds read low 0.981 | locus YDR195W, strain ref2 0.972 | locus YDR297W, strain sur2, active compounds read low 0.98 | locus YDR318W, strain mcm21, active compounds read low 1 | locus YDR334W, strain swr1, active compounds read low 0.98 | locus YDR335W, strain msn5, active compounds read low 0.981 | locus YDR388W, active compounds read low 1.01 | locus YDR392W, strain spt3, active compounds read low 0.897 | locus YDR502C, strain sam2, active compounds read low 1.02 | locus YEL003W, strain gim4, active compounds read low 0.965 | locus YEL037C, strain rad23, active compounds read low 0.978 | locus YEL061C, strain CIN8 (second series), active compounds read low 0.961 | locus YEL061C, strain CIN8, active compounds read low 1 | locus YER015W, strain faa2, active compounds read low 1 | locus YER016W, strain bim1, active compounds read low 0.972 | locus YER110C, active compounds read low 1.02 | locus YER111C, strain swi4, active compounds read low 0.961 | locus YER155C, strain BEM2 (second series), active compounds read low 1.01 | locus YER155C, strain BEM2, active compounds read low 0.978 | locus YER167W, strain BCK2, active compounds read low 0.993 | locus YFR010W, strain ubp6, active compounds read low 0.958 | locus YGL078C, strain dbp3, active compounds read low 1.01 | locus YGL086W, strain mad1, active compounds read low 1.01 | locus YGL167C, strain pmr1, active compounds read low 0.989 | locus YGL173C, strain kem1, active compounds read low 0.957 | locus YGL227W, strain vid30, active compounds read low 0.975 | locus YGL240W, strain doc1, active compounds read low 0.979 | locus YGL248W, strain PDE1, active compounds read low 0.998 | locus YGR135W, strain pre9, active compounds read low 1.03 | locus YGR252W, strain gcn5, active compounds read low 0.959 | locus YHR013C, strain ard1, active compounds read low 0.979 | locus YHR027C, strain rpn1, active compounds read low 0.987 | locus YHR030C, strain SLT2, active compounds read low 1.01 and 0.997 | locus YHR079C, strain IRE1 (second series), active compounds read low 1.02 | locus YHR079C, strain IRE1, active compounds read low 0.987 | locus YHR094C, strain hxt1, active compounds read low 1.02 | locus YHR129C, strain ARP1, active compounds read low 0.999 | locus YHR142W, strain chs7, active compounds read low 0.96 | locus YHR200W, strain rpn10, active compounds read low 1 | locus YIL066C, strain RNR3, active compounds read low 0.982 | locus YIL073C, strain SPO22, active compounds read low 1.01 | locus YIL125W, strain kgd1, active compounds read low 0.998 | locus YIR030C, strain dcg1, active compounds read low 1.01 | locus YJL092W, strain hpr5, active compounds read low 0.973 | locus YJL095W, strain BCK1 (second series), active compounds read low 0.993 | locus YJL095W, strain BCK1, active compounds read low 0.994 and 0.967 | locus YJL115W, strain asf1, active compounds read low 0.99 | locus YJL129C, strain trk1, active compounds read low 0.928 | locus YJL134W, strain LCB3, active compounds read low 0.999 | locus YJL154C, strain vps35, active compounds read low 0.984 | locus YJL164C, strain tpk1, active compounds read low 1.01 | locus YJL166W, strain qcr8, active compounds read low 0.977 | locus YJL168C, strain set2, active compounds read low 1.02 | locus YJL187C, strain SWE1 (second series), active compounds read low 1.01 | locus YJR066W, strain TOR1, active compounds read low 0.95 | locus YJR075W, strain HOC1, active compounds read low 0.992 | locus YKL009W, strain mrt4, active compounds read low 0.98 | locus YKL068W, active compounds read low 1 | locus YKL085W, strain MDH1 (second series), active compounds read low 1.01 | locus YKL085W, strain MDH1, active compounds read low 1.01 | locus YKL160W, strain elf1, active compounds read low 1.03 | locus YKL190W, strain CNB1, active compounds read low 1 | locus YKR001C, strain vps1, active compounds read low 0.987 | locus YKR026C, strain gcn3, active compounds read low 0.966 | locus YKR091W, strain srl3, active compounds read low 0.996 | locus YLL001W, strain dnm1, active compounds read low 0.959 | locus YLL026W, active compounds read low 0.989 | locus YLL041C, strain sdh2, active compounds read low 1 | locus YLR027C, strain aat2, active compounds read low 1 | locus YLR039C, strain RIC1, active compounds read low 1.03 | locus YLR058C, strain SHM2, active compounds read low 1 | locus YLR102C, strain apc9, active compounds read low 1.01 | locus YLR113W, strain HOG1, active compounds read low 1.02 | locus YLR221C, strain rsa3, active compounds read low 0.946 | locus YLR258W, strain gsy2, active compounds read low 0.988 | locus YLR262C, strain YPT6 (second series), active compounds read low 0.97 | locus YLR262C, strain YPT6, active compounds read low 1.01 | locus YLR268W, strain sec22, active compounds read low 0.994 | locus YLR320W, strain mms22, active compounds read low 0.969 | locus YLR342W, strain FKS1 (second series), active compounds read low 1 | locus YLR342W, strain FKS1, active compounds read low 0.977 | locus YLR357W, strain rsc2, active compounds read low 1.02 | locus YLR370C, strain arc18, active compounds read low 0.957 | locus YLR371W, strain rom2, active compounds read low 1 | locus YLR384C, strain iki3, active compounds read low 0.976 | locus YLR418C, strain cdc73, active compounds read low 0.979 | locus YML016C, strain PPZ1, active compounds read low 0.994 | locus YML032C, strain rad52, active compounds read low 0.995 | locus YML120C, strain ndi1, active compounds read low 1.01 | locus YML124C, strain tub3, active compounds read low 1 | locus YMR058W, strain fet3, active compounds read low 0.991 | locus YMR078C, strain ctf18, active compounds read low 1.01 | locus YMR125W, strain sto1, active compounds read low 0.978 | locus YMR129W, active compounds read low 0.985 | locus YMR205C, strain PFK2, active compounds read low 1 | locus YMR223W, strain ubp8, active compounds read low 1.01 | locus YMR231W, strain pep5, active compounds read low 0.966 | locus YMR307W, strain GAS1, active compounds read low 0.937 | locus YNL067W, strain RPL9B, active compounds read low 1.01 | locus YNL071W, strain lat1, active compounds read low 0.989 | locus YNL153C, strain GIM3, active compounds read low 1.01 | locus YNL183C, strain NPR1, active compounds read low 0.982 | locus YNL209W, strain ssb2, active compounds read low 0.997 | locus YNL233W, strain BNI4, active compounds read low 0.997 | locus YNL248C, strain rpa49, active compounds read low 0.942 | locus YNL250W, strain rad50, active compounds read low 1.01 | locus YNL271C, strain bni1, active compounds read low 1.01 | locus YNL298W, strain CLA4, active compounds read low 1.01 | locus YNL307C, strain MCK1, active compounds read low 1.02 | locus YNL322C, strain KRE1 (second series), active compounds read low 0.985 | locus YNR049C, strain mso1, active compounds read low 0.98 | locus YNR052C, strain pop2, active compounds read low 1.01 | locus YOL012C, strain htz1 0.799 | locus YOL147C, strain pex11, active compounds read low 1.01 | locus YOR001W, strain rrp6, active compounds read low 0.925 | locus YOR061W, strain CKA2, active compounds read low 0.985 | locus YOR069W, strain VPS5, active compounds read low 1.01 | locus YOR070C, strain gyp1, active compounds read low 0.989 | locus YOR080W, strain dia2, active compounds read low 0.976 | locus YOR083W, strain WHI5, active compounds read low 1.03 | locus YOR106W, strain vam3, active compounds read low 1 | locus YOR136W, strain idh2, active compounds read low 1.02 | locus YOR144C, strain elg1, active compounds read low 1 | locus YOR184W, strain ser1, active compounds read low 0.989 | locus YOR231W, strain MKK1, active compounds read low 1.01 | locus YOR265W, strain rbl2, active compounds read low 0.979 | locus YOR270C, strain vph1, active compounds read low 0.835 | locus YOR290C, strain snf2, active compounds read low 1.01 | locus YOR316C, strain cot1, active compounds read low 1.02 | locus YPL051W, strain arl3, active compounds read low 0.964 | locus YPL055C, strain LGE1, active compounds read low 0.963 | locus YPL078C, strain atp4, active compounds read low 1.03 | locus YPL106C, strain sse1, active compounds read low 1.01 | locus YPL240C, strain hsp82, active compounds read low 0.978 | locus YPL241C, strain CIN2, active compounds read low 0.999 | locus YPL256C, strain CLN2, active compounds read low 1.01 | locus YPR119W, strain clb2, active compounds read low 1.01 | locus YPR141C, strain kar3, active compounds read low 1.01 | locus YPR163C, strain tif3, active compounds read low 1.01 | locus YPR167C, strain met16, active compounds read low 1.01 | strain wtn01, active compounds read low 0.977
active: locus YGL253W, strain hxk2, active compounds read low 0.874
